Assay results published in PubChem BioAssay (NCI).
Compounds without any hit were thinned out: in the full panel of roughly 83,000, 20% have a hit.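 Plates (96-well) were seeded with cells, treated with compound at one concentration, and incubated for 48 hours before percent growth was determined.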 Unmarked numbers belong to inactive results. The source made the active and inactive calls. How the source made its calls: active means growth percent below 10; inactive means the rest.

Key:
Assay in all cases: NCI-60 one-dose screen, 48 h (100 = growth as untreated, 0 = no growth, -100 = all killed)
Details in all cases: 10 µM
NCI-H23 lung = system: NCI-H23 lung
NCI-H226 lung = system: NCI-H226 lung
NCI-H322M lung = system: NCI-H322M lung
HOP-62 NSCLC = system: HOP-62 NSCLC
NCI-H460 lung = system: NCI-H460 lung
NCI-H522 lung = system: NCI-H522 lung
A549/ATCC NSCLC = system: A549/ATCC NSCLC
786-0 renal = system: 786-0 renal
COLO 205 colon = system: COLO 205 colon
HOP-92 NSCLC = system: HOP-92 NSCLC

Structure (SMILES) | growth (NCI-H23 lung) | growth (NCI-H226 lung) | growth (NCI-H322M lung) | growth (HOP-62 NSCLC) | growth (NCI-H460 lung) | growth (NCI-H522 lung) | growth (A549/ATCC NSCLC) | growth (786-0 renal) | growth (COLO 205 colon) | growth (HOP-92 NSCLC)
Cc1ccc(Cl)cc1N1C(=O)CC(Sc2ccccc2N)C1=O (stereo unspecified) | 101% | 103% | 127% | 94.2% | 111% | 97% | 88.6% | 106% | 110% | 
CC(=O)OC(OC(C)=O)C1CCCO1 (stereo unspecified) | 97.4% | 103% | 114% | 99.2% | 109% |  | 101% |  | 105% | 94.1%
O=C1Cc2ccccc2C(=O)O1 | 107% | 108% | 110% | 108% | 108% |  | 110% |  | 123% | 92%
O=c1[nH]cc(Cl)cc1O | 96.4% | 95.5% | 97.1% | 103% | 94.1% | 60.7% | 75.2% | 101% | 112% | 
CCC/C=C(/C(C)=O)C(=O)OCC | 107% | 95.7% | 110% | 108% | 114% | 111% | 90.8% | 113% | 113% | 
CC(C)(N)COS(=O)(=O)O | 116% | 104% | 115% | 98.3% | 103% |  |  | 94.7% | 105% | 87.6%
N#CCCc1ccc(O)cc1 | 117% | 102% | 102% | 104% | 103% |  |  | 104% | 114% | 108%
O=C(O)CCCCNC(=O)c1ccccc1 | 91% | 92.3% | 106% | 90.8% | 106% | 89.4% | 98.4% | 97.5% |  | 
COC(=O)c1cccnc1 | 95.6% | 98% | 106% | 99.4% | 105% | 78.2% | 91.9% | 87.1% |  | 
CC(=O)Nc1cccc(Cl)c1C | 103% | 102% | 94% | 100% | 106% | 87.7% | 88.2% | 96.5% |  | 
C=CCNC(=O)c1ccc(OC)cc1 | 99.5% | 99.4% | 98.5% | 109% | 114% | -12.1% (active) | 50.4% | 107% | 109% | 
COC(=O)c1ccccc1N(C)C | 97.7% | 99.3% | 104% | 89.7% | 110% | 99.1% | 92.7% | 102% | 101% | 
COc1ncnc2c1cnn2C | 106% | 106% | 116% | 94.4% | 106% |  | 105% |  | 104% | 99.9%
Cc1nc2ccccc2c(C(=O)O)c1O | 104% | 91% | 117% | 88.3% | 110% | 104% | 103% | 103% |  | 
O=c1cc(-c2ccccc2)nc2cc(-c3ccco3)[nH]n12 | 96.5% | 102% | 95.6% | 88.3% | 104% | 71.8% | 56.7% | 111% |  | 
Cc1cc(C(C)(C)C)cc(C)c1Br | 104% | 111% | 121% | 99.8% | 103% |  | 109% |  | 112% | 75.5%
CCCOC(=O)C(O)c1ccccc1 (stereo unspecified) | 106% | 105% | 132% | 99.8% | 107% |  | 126% |  | 115% | 95%
